Bioassay records deposited in PubChem BioAssay by National Center for Advancing Translational Sciences (NCATS).
Rows were chosen to be rich in hits. Some 19% of all compounds tested hit in one or more screens of this group.
TDP1 inh = inhibitors of human tyrosyl-DNA phosphodiesterase TDP1; Q9NUW8; recombinant TDP1, AlphaScreen DNA substrate cleavage; 0.28% of 350,000 active; AID 485290; Potency, µM (top dose mostly 130 µM), for inactives: at the highest dose activity change, negative = inhibition, hits mostly inhibitors; also: nearly all actives have a fitted effect of over 40% in size
Target sequence (Q9NUW8 whole entry, looked up): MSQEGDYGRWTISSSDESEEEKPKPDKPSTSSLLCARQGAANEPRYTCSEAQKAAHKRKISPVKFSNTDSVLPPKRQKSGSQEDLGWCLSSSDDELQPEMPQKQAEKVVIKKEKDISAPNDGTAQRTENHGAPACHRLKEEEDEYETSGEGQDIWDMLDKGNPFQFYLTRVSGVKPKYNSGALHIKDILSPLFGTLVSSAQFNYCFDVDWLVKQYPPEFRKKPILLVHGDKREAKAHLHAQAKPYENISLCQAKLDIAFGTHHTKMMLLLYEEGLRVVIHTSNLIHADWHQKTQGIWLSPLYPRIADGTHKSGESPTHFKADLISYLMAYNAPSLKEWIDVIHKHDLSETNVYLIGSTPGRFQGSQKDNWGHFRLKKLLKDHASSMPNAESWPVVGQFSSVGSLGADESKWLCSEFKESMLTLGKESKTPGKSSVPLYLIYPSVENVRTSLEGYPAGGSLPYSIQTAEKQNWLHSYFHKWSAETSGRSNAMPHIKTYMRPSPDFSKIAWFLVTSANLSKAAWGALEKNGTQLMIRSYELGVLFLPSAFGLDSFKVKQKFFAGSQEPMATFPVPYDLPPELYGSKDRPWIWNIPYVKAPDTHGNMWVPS
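AlphaScreen read-out: signal falls as enzyme removes the 3' tyrosine-FITC from a 5'-biotinylated DNA oligo (15 nM, 5 min, RT). Enzyme was E. coli-made recombinant Tdp1 at 1 nM, exposed to compound for 15 min beforehand; beads 10 ug/ml, 10 min.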
DT40 TDP1 CPT = DT40-hTDP1 cell growth loss with CPT; chicken DT40 Tdp1-/-;hTDP1 cells + 20 nM CPT, ATP luminescence, 48 h; Potency, µM (top dose mostly 46.2 µM), without a hit: at the top dose activity change, negative = growth inhibition, usual class: inhibitors; 12% of 420,000 active; also: nearly all actives have a fitted effect of over 55% in size
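Chicken DT40 Tdp1-/- cells complemented with human TDP1, 400 cells/well, exposed to compounds plus 20 nM camptothecin for at least 48 h at 37 C; viability read as ATP content by CellTiter-Glo luminescence.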
VP16 counter = Gal4-VP16 reporter inhibition counter-screen; Drosophila S2 Gal4-VP16 UAS-luciferase, luminescence, 20 h; Potency, µM (titrated, usually from 53.6 µM), for the others: at the highest dose activity, negative = inhibition, hits mostly inhibitors; 3.5% of 310,000 active;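 also: Gal4-VP16 expression switched on by copper sulfate through the metallothionein promoter; nearly all actives have a fitted effect of over 50% in size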
DT40 TDP1 no CPT = qHTS for Inhibitors of human tyrosyl-DNA phosphodiesterase 1 (TDP1): qHTS in cells in absence of CPT; DT40 Tdp1-/- hTDP1 cells, no CPT, ATP luminescence, 48 h; Potency, µM (top dose mostly 46.2 µM), inactives show top-dose activity change, negative = growth inhibition, actives largely listed as inhibitors; 15% of 420,000 active; also: nearly all actives have a fitted effect of over 55% in size
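Chicken DT40 Tdp1-/- cells stably complemented with human TDP1 were seeded at 400 cells/well with DMSO in place of 20 nM camptothecin. After compound pinning, cells grew at least 48 hr at 37 °C; viability read by CellTiter-Glo luminescence.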
RORgamma inh = inhibitors of mouse ROR gamma transcriptional activity; P51450; Drosophila S2 Gal4-RORgamma UAS-luciferase reporter, 20 h; Potency, µM (highest dose often 53.6 µM), for the others: at the highest dose activity change, negative = inhibition, usual class: inhibitors; 5.4% of 310,000 active; also: nearly all actives have a fitted effect of over 60% in size
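ROR gamma transcriptional activity was tracked as Gal4-UAS luciferase output in stably transfected Drosophila Schneider cells, with compound added 1 hr before 700 uM copper sulfate induction and a 20 hr ambient-temperature incubation.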
* hit, by the source's call; ? = inconclusive; / = no result shown; [ ] = remark or other dose. Calls follow the shape of the dose curve; as a rule, active = well fitted curve in the direction sought with a large enough effect; inconclusive = small, poorly fitted or top-dose-only effect, or another doubt; inactive = no such curve, though single readings can be large; an effect the other way counts as inactive or inconclusive. % is scaled to controls: 0 for no effect and ±100 for the full control effect; potency is read from the fitted curve at half-maximal effect.

SMILES | TDP1 inh | DT40 TDP1 CPT | VP16 counter | DT40 TDP1 no CPT | RORgamma inh
CC1CCc2nc3ncn(Cc4ccccc4F)c(=O)c3cc2C1 (stereo not given) | -1% | ? | / | ? | /
Cc1cccc(C(=O)Nc2ccc(C(=O)/C=C/c3cccnc3)cc2)c1 | 2% | 5.2µM* | ? | 4.6µM* | 28%[10 µM]
CCCCn1c(C)cc2cc(O)ccc21 | 7% | -2% | 0% | ? | -2%
Cc1ccc(NC(=O)Cn2c(=O)oc3cc(S(=O)(=O)N4CCC(C)CC4)ccc32)cc1C | 5% | 15µM* | 20µM* | ? | 3%
CCOc1ccc(C(=O)OCC(=O)N(Cc2ccccc2)Cc2ccccc2)cc1OC | -8% | 21µM* | / | ? | /
COc1cc(Cn2c(=O)sc3ccccc32)ccc1OC(C)C | -4% | ? | / | 21µM* | /
Cc1cc(/C=N/NC(=O)c2ccccn2)c(C)n1-c1cccc([N+](=O)[O-])c1 | 3% | -3% | -3% | ? | 10%
Cc1nc(-c2ccccc2)nn1-c1ccc([N+](=O)[O-])cc1 | / | -7% | / | ? | /
N#CC1C=Cc2c(ccc3ccccc23)N1C(=O)c1ccccc1 (stereo not given) | / | 0.58µM* | / | 0.92µM* | /
C[C@H]1CN([C@@H](C)CO)C(=O)c2cccc(NC(=O)Nc3ccc(C(F)(F)F)cc3)c2O[C@@H]1CN(C)S(=O)(=O)c1ccccc1 | 3% | ? | / | 21µM* | /
CCc1ccc(NC(=O)C2CCN(C(=O)N3CCOc4ccccc43)CC2)cc1 | / | 26µM* | 0% | ? | 37%
COc1ccc(-c2nnn(CCC(=O)O)n2)cc1 | 2% | -16% | -57% | -6% | 2.2µM*
Cc1cccc(N2CCN(S(=O)(=O)c3cc(Br)cc4c3N(C(=O)C3CC3)CC4)CC2C)c1 (stereo not given) | 3% | ? | / | ? | /
COc1ccccc1CNc1ccc2c(c1)CCC2 | / | 4.6µM* | 3% | 10µM* | 26%
N#CC(Cc1cccs1)c1nc2ccccc2[nH]1 (stereo not given) | / | 5% | / | -5% | /
C(=C\c1nc(-c2ccncc2)no1)/c1ccccc1 | -3% | -7% | -7% | 16µM* | 1%
Cc1ccc(C2=NNC(c3ccc(Cl)cc3)=Nc3ccccc32)o1 | 0% | 13µM* | -92% | 12µM* | ?
OC(c1ccc(Cl)c(F)c1)c1ncc(-c2ccc(Oc3ccccc3)cc2)[nH]1 (stereo not given) | / | 23µM* | / | ? | /
CN(C)c1ccc(C(=O)/C=C/c2ccccc2)cc1 | 3% | 21µM* | ? | ? | 11µM*
CCCSc1nnc(Cn2c(=O)sc3ccccc32)n1-c1ccccc1 | 6% | ? | 5% | 18µM* | 20%
O=C(NCc1ccccc1)c1onc(CSc2ccccc2)c1C(=O)NCC1CC1 | -4% | 13µM* | -4% | 21µM* | ?
CCOc1ccc(NC(=O)c2nn(C)c(C(=O)Nc3ccc(OCC)cc3)c2[N+](=O)[O-])cc1 | / | 12% | 9% | -1% | 7%
COc1ccc2nc(N3C(=O)C(O)=C(C(=O)c4ccco4)C3c3ccccc3OC)sc2c1 (stereo not given) | 8% | ? | -17% | ? | 12%
COCCCNC(=O)C1CCN(c2nn3cc(-c4ccc(F)cc4)nc3s2)CC1 | 10% | ? | / | ? | /
Cc1cc(C)c2[nH]c(C(=O)Nc3ccc4c(c3)OCO4)cc2c1 | / | ? | -25% | ? | 0.4µM*
SMILES | TDP1 inh | DT40 TDP1 CPT | VP16 counter | DT40 TDP1 no CPT | RORgamma inh
CCOC(=O)C1CCN(C(=O)C2CCCN(c3ncnc4c3nc3n4CCCCC3)C2)CC1 (stereo not given) | 4% | ? | 1% | 18µM* | 1%
O=C(Nc1cccc(S(=O)(=O)NC2=NCCCCC2)c1)c1cc(-c2ccco2)nc2ccccc12 | / | ? | -10% | 9.2µM* | 18%
Cc1ccc(-n2nc(CO)c(C(=O)NCc3ccccn3)n2)cc1 | 2% | -10% | / | -14% | /
CN(c1ccc(Cl)cc1)c1cc2c(c3c1ccn3C)C1CCC2C1 (stereo not given) | / | 1% | / | -19% | /
COc1ccc(C2(C(=O)NCCN3CCOCC3)CCOCC2)cc1 | 4% | ? | -1% | -1% | -23%
COc1ccc(-c2csc(NC(=O)c3ccccc3NS(=O)(=O)c3ccc(F)c(F)c3)n2)cc1 | 8% | 2.3µM* | 4µM* | 2.6µM* | 5.6µM*
CCN(c1ccccc1)S(=O)(=O)c1ccc(OC)c(NC(=O)CCc2nc3ccccc3c(=O)[nH]2)c1 | / | 18µM* | / | 15µM* | /
O=C(Cn1nnc2ccccc21)c1cccc([N+](=O)[O-])c1 | 1% | -10% | -6% | -15% | 19%
COc1ccccc1NC(=O)C(C)OC(=O)/C=C/c1ccc2ccccc2n1 (stereo not given) | -2% | 29µM* | / | ? | /
Nc1nnc(SCC(=O)Nc2nccs2)s1 | / | 14% | 0% | -2% | -20%
Cc1cccc(Nc2nc(N)nc(CCl)n2)c1C | 8% | 10µM* | ? | 16µM* | ?
FC(F)(F)c1nnc(-c2ccccc2)nc1Oc1ccccc1 | 0% | -12% | 25% | -19% | 11%
O=[N+]([O-])/C=C\c1ccc(N2CCCC2)c(F)c1 | -3% | 7.3µM* | -16%[10 µM] | 2.6µM* | ?
COc1cccc(C(O)c2nc(-c3cccc(NC(C)=O)c3)cs2)c1 (stereo not given) | / | ? | / | -23% | /
COc1cc(OC)cc(C(=O)Nn2cnnc2)c1 | / | 27% | -6% | 1% | 9%
O=C(Cn1ccc(C(F)(F)F)n1)NNC(=O)c1cccnc1 | 2% | 23% | 6% | 20% | -11%
CCN1CCCc2cc(CN(CCN3CCOCC3)C(=S)Nc3ccccc3OC)ccc21 | 7% | ? | -14% | 16µM* | 10µM*
COc1ccc(C(C(=O)NC2CCCC2)N(C(=O)c2ccoc2C)c2ccc(C)c(C)c2)cc1 (stereo not given) | 8% | ? | -8% | 13µM* | 32%
CCN(c1cc(C)cc(C)c1)S(=O)(=O)c1nnc(NC(=O)C(C)C)s1 | / | -21% | -9% | -11% | -4%
CC1CCN(c2ccc3nnc(CCC(=O)N4CCN(c5ccccc5F)CC4)n3n2)CC1 | 1% | 23µM* | -7% | 15µM* | -10%
